Assay [1] has as its target Thyrotropin receptor (Homo sapiens) (UniProt P16473). Put plainly: qHTS assay to identify small molecule agonists of the thyroid stimulating hormone receptor (TSHR) signaling pathway (AID 1224843; calls by dose curve; note: nearly all actives have a fitted effect of over 45% in size). In outline: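 Agonist-mode screen: TSHR HEK293 cells received test chemicals for half an hour at room temperature, then HTRF cAMP detection reagents for one hour prior to fluorescence measurement. Each chemical ran as a 15-concentration series, triplicated.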

Assay [2] can be described thus: qHTS assay to identify small molecule agonists of the hypoxia (HIF-1) signaling pathway - cell viability counter screen (AID 1224844; calls by dose curve; note: nearly all actives have a fitted effect of over 50% in size). In outline:
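In this counter screen, HRE-bla ME-180 cell viability after 17 hrs of compound exposure at 37C was read by CellTiter-Glo luminescence, multiplexed with the beta-lactamase reporter measurement.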
A general note: qHTS replaces the single test concentration by a dilution series.

Assay [3] is described as follows: qHTS assay to identify small molecule agonists of H2AX (AID 1224845; active = well fitted activation curve with a large enough effect in the signal ratio in the repeat runs, not every such curve was filed as active; the % refers to the signal ratio). In outline:
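Wild-type CHO-K1 cells, plated overnight, exposed 3hr at 37C to 15 concentrations (0.76% DMSO final). Lysed, then HTRF anti-pH2AX (S139) cryptate and anti-H2AX-d2 antibodies, 24 hr room temperature; 665/620 nm emission read.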

Assay [4] is described as follows: qHTS assay to identify small molecule agonists of the hypoxia (HIF-1) signaling pathway (AID 1224846; active = well fitted activation curve with a large enough effect in the signal ratio in the repeat runs, not every such curve was filed as active; the % refers to the signal ratio). In outline:
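ME-180 HRE-bla reporter cells; compounds in DMSO, 17 h at 37C; read-out beta-lactamase via CCF4-AM FRET.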

Assay [5] can be described thus: qHTS assay to identify small molecule agonists of H2AX - cell viability counter screen (AID 1224847; calls by dose curve; note: top concentration of the series differs between compounds; nearly all actives have a fitted effect of over 30% in size). In short, it runs like this: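 Counter-screen for viability: CellTiter-Glo ATP luminescence read after 3 h compound treatment (15-point titration, 0.76% DMSO final) of CHO-K1 cells at 37C, with 30 min room-temperature reagent incubation.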
The nature of assay [6]: qHTS RealTime-Glo MT Cell Viability Assay in HepG2 cells - 24 hour (AID 1224867). Note: nearly all actives have a fitted effect of over 50% in size. In short, it runs like this: (§1)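 qHTS, HepG2, 600 cells/well, RealTime-Glo (NanoLuc + prosubstrate) added with cells; 5 h preincubation; DMSO compound addition; 37 C; luminescence at 0/8/16/24/32/40 h.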
Assay [7] in a line: qHTS RealTime-Glo MT Cell Viability Assay in HEK293 cells - 32 hour (AID 1224868). Note: nearly all actives have a fitted effect of over 50% in size. Note: potency is the fitted concentration of half-maximal effect. In outline:
(§2)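 Assay medium contained NanoLuc luciferase plus cell-permeant prosubstrate, added with HEK293 cells at 600 cells/well. After 5 h at 37 C/5% CO2 compounds were added; plates stayed at 37 C for 40 h with serial luminescence reads.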

A short description of assay [8]: A CellTox Green Cytotoxicity Assay to monitor cytotoxicity in HEK293 cells - 0 hour (AID 1224869). Note: nearly all actives have a fitted effect of over 50% in size. In short, it runs like this: (§3)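 Real-time, in one plate: 600 HEK293 cells/well with dead-cell DNA dye, pinned compound after 5 h, 37 C incubation over 40 h; viable cells give no appreciable fluorescence.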
The nature of assay [9]: qHTS RealTime-Glo MT Cell Viability Assay in HepG2 cells - 40 hour (AID 1224870). Note: nearly all actives have a fitted effect of over 50% in size. In short, it runs like this:
(§4)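 HepG2 cells (600/well) mixed with RealTime-Glo MT reagent, settled 5 h at 37 C/5% CO2 before compound addition. Nonlytic NanoLuc luminescence from viable-cell prosubstrate reduction read repeatedly during 40 h treatment at 37 C.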

Assay [10] in a line: A CellTox Green Cytotoxicity Assay to monitor cytotoxicity in HEK293 cells - 40 hour (AID 1224871). Note: nearly all actives have a fitted effect of over 45% in size. In short, it runs like this:
as §3

The nature of assay [11]: qHTS RealTime-Glo MT Cell Viability Assay in HEK293 cells - 16 hour (AID 1224872). Note: nearly all actives have a fitted effect of over 50% in size. Note: potency is the fitted concentration of half-maximal effect. In outline:
as §2

The nature of assay [12]: qHTS RealTime-Glo MT Cell Viability Assay in HepG2 cells - 8 hour (AID 1224873). Note: nearly all actives have a fitted effect of over 55% in size. In short, it runs like this: as §4
Assay [13] in a line: qHTS RealTime-Glo MT Cell Viability Assay in HEK293 cells - 40 hour (AID 1224874). Note: nearly all actives have a fitted effect of over 50% in size. Note: potency is the fitted concentration of half-maximal effect. The note with it: RealTime-Glo luminescence; max response: active compounds read low. In short, it runs like this: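 Kinetic, non-lysing viability readout. Seed HEK293 (600/well) with reagent, incubate 5 h at 37 C/5% CO2, pin 23 nL compound in DMSO, incubate at 37 C, read luminescence at 0, 8, 16, 24, 32, 40 h.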

Assay [14] is described as follows: A CellTox Green Cytotoxicity Assay to monitor cytotoxicity in HEK293 cells - 24 hour (AID 1224875). Note: nearly all actives have a fitted effect of over 45% in size. In short, it runs like this: as §3
Assay [15] can be described thus: qHTS RealTime-Glo MT Cell Viability Assay in HepG2 cells - 32 hour (AID 1224877). Note: nearly all actives have a fitted effect of over 55% in size. In outline: as §1
Assay [16] is described as follows: A CellTox Green Cytotoxicity Assay to monitor cytotoxicity in HepG2 cells - 24 hour (AID 1224878). Note: nearly all actives have a fitted effect of over 45% in size. In outline:
(§5)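 Cytotoxicity was tracked as dead-cell DNA fluorescence in HepG2 cells treated with test compounds at 37 C; each time-point value comes from one kinetic series spanning 0, 8, 16, 24, 32 and 40 h.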

Assay [17] in a line: A CellTox Green Cytotoxicity Assay to monitor cytotoxicity in HepG2 cells - 40 hour (AID 1224879). Note: nearly all actives have a fitted effect of over 40% in size. In short, it runs like this: as §5
Assay [18] is described as follows: qHTS assay to identify small molecule antagonists of the estrogen related receptor (ERR) signaling pathway from Tox21 library (AID 1224848). Note: nearly all actives have a fitted effect of over 50% in size. In outline:
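Quantitative high-throughput format: ERR reporter cells (2,000/well) pre-incubated 6 h, treated 18 h at 37 C with compounds in DMSO alongside positive and negative controls, then read by ONE-Glo luminescence.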

Assay [19] is described as follows: qHTS assay to identify small molecule agonists of the estrogen related receptor (ERR) signaling pathway from Tox21 library (AID 1224849; calls by dose curve; note: nearly all actives have a fitted effect of over 15% in size). The note with it: ERR reporter cell line, ONE-Glo luciferase, 18 h; at 92.4 µM (top of the series) unless noted. In outline: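 Luciferase activity in ERR pathway reporter cells served as the agonist readout; exposure lasted 18 h at 37 C, with ONE-Glo detection after 30 min at room temperature.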

Assay [20] can be described thus: A CellTox Green Cytotoxicity Assay to monitor cytotoxicity in HepG2 cells - 16 hour (AID 1224876). Note: nearly all actives have a fitted effect of over 45% in size. In short, it runs like this: as §5

The structures appear in SMILES notation. A number with no mark means an inactive call. Records with an inconclusive call do not appear. Activity calls are given as the source filed them. Unless noted, calls come from the whole dose curve; as a rule, active = well fitted curve in the direction sought with a large enough effect in the repeat runs; inconclusive = weak or mixed curves; inactive = no such curve, though single readings can be large; an effect the other way counts as inactive or inconclusive.
% is set by controls: 0 for no effect and ±100 for the full control effect.

Chain of Thyrotropin receptor (Homo sapiens) (P16473 whole entry, looked up): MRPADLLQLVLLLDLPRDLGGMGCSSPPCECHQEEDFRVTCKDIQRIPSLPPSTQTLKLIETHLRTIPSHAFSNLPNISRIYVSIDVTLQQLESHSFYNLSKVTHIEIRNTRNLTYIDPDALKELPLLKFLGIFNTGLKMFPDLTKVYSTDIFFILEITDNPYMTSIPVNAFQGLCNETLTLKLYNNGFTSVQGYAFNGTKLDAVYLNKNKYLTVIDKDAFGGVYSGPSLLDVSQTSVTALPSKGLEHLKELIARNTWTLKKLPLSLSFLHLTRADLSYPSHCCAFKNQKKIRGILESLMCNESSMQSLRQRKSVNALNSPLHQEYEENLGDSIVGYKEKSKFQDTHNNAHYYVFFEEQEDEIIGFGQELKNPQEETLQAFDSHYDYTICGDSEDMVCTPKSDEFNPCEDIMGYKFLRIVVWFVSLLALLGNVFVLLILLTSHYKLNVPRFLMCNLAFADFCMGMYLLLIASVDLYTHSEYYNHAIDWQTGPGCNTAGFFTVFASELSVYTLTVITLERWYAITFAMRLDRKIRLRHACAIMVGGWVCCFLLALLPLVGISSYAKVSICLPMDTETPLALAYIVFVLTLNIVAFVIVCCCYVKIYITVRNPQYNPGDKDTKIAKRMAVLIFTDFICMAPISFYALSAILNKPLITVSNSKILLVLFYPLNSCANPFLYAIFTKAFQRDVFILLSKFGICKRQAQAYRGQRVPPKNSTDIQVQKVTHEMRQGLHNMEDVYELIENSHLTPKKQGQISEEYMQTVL

`COC(=O)c1cncn1C(C)c1ccccc1` (stereo not given): the Potency result in assay [1], in assay [2], in assay [3], in assay [5], in assay [6] and in assay [7] was “inactive” in each case. The Potency result in [8], in assay [9], in [10], in [11], in assay [12] and in assay [14] was “inactive” throughout. Besides, the Potency entry in [15], in assay [16] and in [17] was “inactive” each time. In addition, the outcome in assay [4] was inactive. Besides, the max response in assay [13] is 1.22%.
Consider `CC(=O)C(C)(C)C`, for which the Potency result in assay [1], in assay [2], in assay [3], in assay [5], in [18] and in [6] was “inactive” in each case. Moreover, the Potency result in assay [7], in assay [8], in assay [9], in [10], in assay [12] and in [14] was “inactive” each time. Further, the Potency entry in assay [20], in assay [15], in assay [16] and in assay [17] was “inactive” throughout. Also, in assay [4], the call was inactive. Further, the activity change, positive = activation in assay [19] was -0.0388%. The max response in assay [13] is 8.72%.
For `O=C(Nc1ccccc1)Nc1cnns1`, the Potency result in assay [1], in assay [2], in assay [3], in assay [5], in [8] and in assay [9] was “inactive” in each case. For the same compound, the Potency result in [10], in assay [12], in assay [14], in assay [15], in assay [16] and in [17] was “inactive” throughout. For the same compound, the call in assay [4] was inactive. Also, the activity change, positive = activation in [19] was -23.5%. In addition, the Potency in assay [7] and in [13] was 27.5 µM (active) throughout.
Regarding `CN1C(=O)NC(=O)C(C)(C2=CCCCC2)C1=O` (stereo not given), the Potency result in [1], in assay [2], in [3], in assay [5], in assay [6] and in assay [7] was “inactive” in each case. In addition, the Potency entry in assay [8], in assay [9], in [10], in [12], in assay [14] and in [20] was “inactive” throughout. For the same compound, the Potency entry in assay [15], in assay [16] and in assay [17] was “inactive” throughout. In addition, the outcome in [4] was inactive. For the same compound, the max response in assay [13] is 11.8%.
Turning to `O=C(O)COc1ccc(Cl)cc1`, the Potency result in assay [1], in [2], in assay [3], in assay [5], in [18] and in [6] was “inactive” in each case. Besides, the Potency entry in [7], in assay [8], in [9], in [10], in assay [12] and in [14] was “inactive” throughout. Besides, the Potency result in assay [15], in assay [16] and in [17] was “inactive” throughout. For the same compound, the compound was called inactive in assay [4]. The activity change, positive = activation in assay [19] was 1.55%. The max response in assay [13] was 0.692%.
`O=C(NCc1cccnc1)Nc1ccc([N+](=O)[O-])cc1`: the Potency entry in [1], in assay [2], in assay [3], in assay [5], in assay [6] and in assay [8] was “inactive” throughout. Also, the Potency result in assay [9], in [10], in assay [12], in assay [14], in assay [20] and in assay [15] was “inactive” throughout. Also, the Potency entry in [16] and in assay [17] was “inactive” each time. Besides, the result in assay [4] was inactive. Further, the figures for the Potency in assay [7], in [11] and in [13] were 49 µM (active), 49 µM (active) and 54.9 µM (active), respectively.
As to `CC1Sc2c(C(=O)O)c(=O)c3cc(F)c(N4CCNCC4)cc3n21` (stereo not given), the Potency entry in assay [1], in assay [2], in assay [3], in assay [5], in assay [18] and in [6] was “inactive” each time. Also, the Potency result in assay [7], in assay [8], in assay [9], in assay [10], in assay [11] and in [12] was “inactive” each time. The Potency result in assay [14], in [20], in [15], in assay [16] and in assay [17] was “inactive” each time. Also, the compound was classed as inactive in assay [4]. Further, in assay [19], the activity change, positive = activation was 11.7% [at 42.5 µM]. Also, in assay [13], the max response was 1.01%.

The values above are taken from PubChem BioAssay (Tox21).
